High-throughput results as filed in PubChem.
SW480 rereplic: inducers of DNA re-replication in SW480 colon cancer cells; 1.8% of 340,000 active; Potency, µM (doses to about 46.1 µM), actives largely listed as activators; SW480 DNA re-replication, Hoechst DNA content imaging, 48 h; note: nearly all actives have a fitted effect of over 55% in size
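SW480 cells exposed to compounds for 48 hr at 37 C, 5% CO2, then Hoechst-stained 40 min. Nuclear DNA content imaged by fluorescence scanning (405 nm excitation, 500-530 nm emission); re-replication scored as increased high-intensity nuclei.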
Giardia killer: Giardia lamblia killing; activity change, % at 7.66 µM, hits read low; Giardia lamblia trophozoite viability; 0.15% of 340,000 active; in the data active = activity change below about -80%; inconclusive = between about -30% and that limit;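 note: parasites exposed to compound for two days anaerobically before the ATP read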
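Luminescent ATP signal served as the viability read-out, measured 15-30 min after adding ATP detection reagent to trophozoites that had been incubated with compounds for 48 hrs at 37 deg C anaerobically at 100 cells/well.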
KB-V1 MDR tox: KB-V1 MDR subline cytotoxicity | KB-V1 MDR cells viability, CellTiter-Glo, 72 h | Potency, µM (highest dose often 46.1 µM), most hits filed as cytotoxic | 3.4% of 400,000 active | AID 1347076; note: nearly all actives have a fitted effect of over 60% in size
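Potencies derive from concentration-effect curves fitted to normalized luminescence (CellTiter-Glo) of KB-V1 cells treated for 72 h at 37 degrees C in phenol-red-free DMEM containing 10% FBS.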
ASM inhibitor: human S-ASM enzyme inhibition | placental ASM, HMU-PC fluorogenic substrate, 60 min | Potency, µM (top dose mostly 57.5 µM), usual class: inhibitors | 0.006% of 340,000 active
Target sequence (P17405 47-631 limits assumed): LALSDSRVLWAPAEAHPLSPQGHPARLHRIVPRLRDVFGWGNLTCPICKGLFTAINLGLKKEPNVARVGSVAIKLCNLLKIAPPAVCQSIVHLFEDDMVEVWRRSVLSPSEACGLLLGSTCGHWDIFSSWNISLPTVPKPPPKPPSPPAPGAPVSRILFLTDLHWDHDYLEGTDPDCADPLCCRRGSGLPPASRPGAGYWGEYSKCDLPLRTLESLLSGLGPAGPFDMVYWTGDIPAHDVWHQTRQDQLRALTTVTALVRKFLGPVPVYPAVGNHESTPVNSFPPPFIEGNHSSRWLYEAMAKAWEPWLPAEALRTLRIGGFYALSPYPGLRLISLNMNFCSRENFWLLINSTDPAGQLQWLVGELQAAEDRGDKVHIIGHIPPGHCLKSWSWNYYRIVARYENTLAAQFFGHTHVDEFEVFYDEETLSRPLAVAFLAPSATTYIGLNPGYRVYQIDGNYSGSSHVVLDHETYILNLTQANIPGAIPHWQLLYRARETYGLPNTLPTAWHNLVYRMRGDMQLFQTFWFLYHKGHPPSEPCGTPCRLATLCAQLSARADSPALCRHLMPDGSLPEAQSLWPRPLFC
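Fluorescence read-out (Ex 386 nm, Em 447 nm) after stopping the reaction at pH 10. Enzyme: ASM from human placenta; substrate HMU-PC0, 9 uM final; 60 min, 37 °C. Compound preincubation 10 min, ambient temperature.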
MCF10A rereplic: induces DNA re-replication in MCF 10a normal breast cells | MCF 10A DNA re-replication, Hoechst nuclear intensity, 48 h | Potency, µM (series often up to 46.1 µM), usual class: activators | 2.9% of 350,000 active | AID 624296; note: nearly all actives have a fitted effect of over 50% in size
KB-3-1 tox: kills parental KB-3-1 adenocarcinoma cells. AID 1347075. 1.4% of 400,000 active. Potency, µM (top dose mostly 46.1 µM), usual class: cytotoxic. KB-3-1 viability, CellTiter-Glo ATP luminescence, 72 h; note: nearly all actives have a fitted effect of over 60% in size
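KB-3-1 parental drug-naive adenocarcinoma cells in DMEM/10% FBS, incubated 72 h at 37 C with pin-transferred compounds across a concentration series. Viability by CellTiter-Glo luminescence; concentration-response curves fitted after normalization.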
A number is an active result; - = inactive; ? = inconclusive; . = not tested or not shown; [ ] = remark or other dose. Most compounds without a hit are left out; they make up all but 6.9% or so of the library. Unless noted, calls come from the whole dose curve; as a rule, active = well fitted curve in the direction sought with a large enough effect; inconclusive = small, poorly fitted or top-dose-only effect, or another doubt; inactive = no such curve, though single readings can be large; an effect the other way counts as inactive or inconclusive.

SMILES	SW480 rereplic	Giardia killer	KB-V1 MDR tox	ASM inhibitor	MCF10A rereplic	KB-3-1 tox
COc1ccc(OC)c(NC(=O)c2cccc(NC(=O)c3ccccc3)c2)c1	-	-	-	-	-	-
CC1=Nc2cc(C(=O)NCCCN3CCN(C)CC3)ccc2Sc2ccc(C)cc21	-	-	-	-	?	-
CC1CCCCN1C(=O)COC(=O)CSc1ccc(C(N)=O)cc1[N+](=O)[O-] (centres undefined)	6.51µM	-	-	-	?	-
CCCn1c(=O)sc2cc(NC(=O)c3ccccc3OCC)ccc21	.	.	-	.	.	-
Cc1cc(-n2c(C)cc(C(=O)COc3cccnc3[N+](=O)[O-])c2C)no1	8.2µM	?	16µM	-	7.3µM	?
S=C(Nc1ccccc1)Nc1nc2ccccc2n1CCOc1ccccc1	?	-	14.6µM	-	?	-
CCOc1cc(C=C(C(=O)OC)C(=O)OC)ccc1OCc1ccc([N+](=O)[O-])cc1	14.6µM	-	?	-	0.651µM	18.4µM
NNC(=S)Nc1ccc(S(=O)(=O)N2CCOCC2)cc1	-	-	?	-	-	-
COc1ccc(C2=Nn3c(nnc3-c3ccccc3Cl)SC2)cc1OC1CCCC1	21µM	-	-	-	16µM	?
CCOC(=O)CSC1=NC(=O)CS1	?	-	-	-	20.6µM	-
CCOC(=O)Cc1c(C)nc2c(-c3ccccc3OC)c(C)nn2c1C	-	-	-	-	-	-
CCC(=O)N1CCc2cc(Br)cc(S(=O)(=O)CCC(=O)Nc3cccc(CC)c3)c21	.	.	-	.	.	-
CC(C)NC(=S)N1CCCN(c2ncccc2[N+](=O)[O-])CC1	-	-	-	-	-	-
O=S(=O)(c1ccccc1Cl)N1CCN(c2nc(-c3cccs3)nc3ccccc23)CC1	.	-	.	.	.	.
c1ccc2c(N3CCOCC3)nc(-c3ccncc3)nc2c1	-	-	13µM	-	-	?
CCOc1ccc(NC(=O)c2cc(C)nc3c2c(C)nn3-c2cccc(F)c2)cc1	.	.	-	.	.	-
COc1ccc(C(=O)/C=C/c2cn(CC(O)CN3CCc4ccccc43)c3ccccc23)cc1OC (centres undefined)	.	.	?	.	.	-
CCSC(C)CC1CC(=O)CC(=O)C1 (centres undefined)	-	-	-	-	-	-
COc1ccc(-c2nnc(NC(=O)c3cc(C)on3)s2)cc1	-	-	-	-	-	-
O=S(=O)(CCN1CCOCC1)c1ccc(Cl)cc1	-	-	-	-	-	-
CC(C)(C)OC(=O)N1CCC(c2c(C(=O)N3CCC(c4ccccc4)C3)cnn2-c2ccc(Cl)cc2)CC1 (centres undefined)	.	.	-	.	.	-
Cc1ccc(C(=O)n2c(N)nc3ccccc32)cc1	-	-81.5	?	-	-	?
Cc1ccccc1NC(=O)Cc1nc(COC(=O)c2ncc(Cl)c(Cl)c2Cl)cs1	6.51µM	-	-	-	?	-
COc1ccc(/C=C2\CCCc3c2nc2ccccc2c3C(=O)OCC(=O)c2c(N)n(C)c(=O)n(C)c2=O)cc1	?	.	.	.	4.61µM	.
CC(C)c1ccc(OCC(=O)Nc2ccc3oc(=O)ccc3c2)cc1	-	-	-	-	-	-
SMILES	SW480 rereplic	Giardia killer	KB-V1 MDR tox	ASM inhibitor	MCF10A rereplic	KB-3-1 tox
COc1ccc(CN(C(C)=O)c2ccccc2C(=O)O)cc1	-	-	-	-	-	-
CCOc1cc(/C=C2\N=C(C)OC2=O)cc(Br)c1OCC(=O)OC	12µM	-	-	-	9.2µM	-
COc1ccc(OC)c(/C=C/C(=O)N2C(=O)c3cccc(N)c3C2=O)c1	?	-	?	-	18µM	?
O=C(CNC(=O)C1CCCCC1)OCC(=O)c1ccc2c(c1)CCC2	.	-	-	.	.	?
OC(CNCCc1ccc(C(F)(F)F)cc1)COc1cccc2ccccc12 (centres undefined)	16µM	-	?	-	21µM	-
CCOC(=O)c1c(C)oc2c1c(C(c1cccnc1)N1CCCCC1)c(O)c1ccccc12 (centres undefined)	-	-	-	-	?	-
O=C(Cn1cnc2ccccc2c1=O)N1CCN(Cc2ccc3c(c2)OCO3)CC1	-	-	?	-	-	-
